Results taken from the supplement of paper PMC8975748.
Counter-ions that a name gives are not always drawn.

test system: Saccharomyces cerevisiae BY4741 SeMeCo community; assay: z-score of subpopulation abundance vs DMSO median, subpopulation auxotrophic for L; higher = larger share of this subpopulation than in DMSO controls; conditions: 10 µM; 24 h; SM minimal medium; subpopulation (auxotrophy): L
How it was run: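 A Saccharomyces cerevisiae BY4741 community carried four plasmids, each restoring one auxotrophy and encoding a distinct fluorescent protein. It was pre-grown overnight to OD600 1.0, diluted to 0.3, and 70 µl was added to 384-well plates acoustically predosed with library drugs (10 µM final), then grown 24 h in minimal SM medium. Cells were paraformaldehyde-fixed and imaged by automated confocal microscopy, with single-auxotroph fluorescent strains setting thresholds and autofluorescence correction. Each subpopulation's abundance was scored as a z-score against the vehicle-well median.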

| SMILES | z-score of subpopulation abundance |
| --- | --- |
| CCCCOc1cc(C(=O)NCCN(CC)CC)c2ccccc2n1 [Dibucaine HCl] | -0.47 |
| Clc1ccc(CSC(Cn2ccnc2)c2ccc(Cl)cc2Cl)cc1 (centres undefined) [Sulconazole Nitrate] | -0.34 |
| COc1ccc(C2CNC(=O)C2)cc1OC1CCCC1 (centres undefined) [Rolipram] | -0.37 |
| C[C@]12CC[C@@H]3c4ccc(O)cc4CC[C@H]3[C@@H]1CC[C@@H]2OC(=O)CCC1CCCC1 [Estradiol Cypionate] | -0.23 |
| C[C@@H](NCCCc1cccc(C(F)(F)F)c1)c1cccc2ccccc12 [Cinacalcet HCl] | 2.8 |
| Cc1cc(/C=C/c2ccc3cc(N(C)C)ccc3[n+]2C)c(C)n1-c1ccccc1 [pyrvinium] | -1.29 |
| CC(C)Cc1ccc(C(C)C(=O)O)cc1 (centres undefined) [Ibuprofen Lysine] | -0.17 |
| O=C(Cn1cnnn1)N[C@@H]1C(=O)N2C(C(=O)O)=C(CSc3nncs3)CS[C@H]12 [Ceftezole sodium] | -0.77 |
| CC[N+](C)(C)c1cccc(O)c1 [Edrophonium chloride] | -0.53 |
| Nc1ccc(S(N)(=O)=O)cc1 [Sulfanilamide] | -1.4 |
| CCCN(CCC)CCc1cccc2c1CC(=O)N2 [Ropinirole HCl] | 1.95 |
| CN(C)CCCC1(c2ccc(F)cc2)OCc2cc(C#N)ccc21 (centres undefined) [Citalopram HBr] | -0.17 |
| CN1CCCN=C1/C=C/c1cccs1 [Pyrantel Pamoate] | -0.64 |
| CN(C)CCC[C@@]1(c2ccc(F)cc2)OCc2cc(C#N)ccc21 [Escitalopram Oxalate] | 0.5 |
| CCCCCC(=O)O[C@]1(C(C)=O)CC[C@H]2[C@@H]3CCC4=CC(=O)CC[C@]4(C)[C@H]3CC[C@@]21C [Hydroxyprogesterone caproate] | 1.21 |
| C[C@]12CCC(=O)C=C1[C@@H]1C[C@@H]1[C@H]1[C@@H]3[C@@H]4C[C@@H]4[C@@]4(CCC(=O)O4)[C@@]3(C)CC[C@@H]12 [Drospirenone] | -0.08 |
| CC[C@H]1OC(=O)[C@H](C)[C@@H](O[C@H]2C[C@@](C)(OC)[C@@H](O)[C@H](C)O2)[C@H](C)[C@@H](O[C@@H]2O[C@H](C)C[C@H](N(C)C)[C@H]2O)[C@](C)(O)C[C@@H](C)/C(=N\OCOCCOC)[C@H](C)[C@@H](O)[C@]1(C)O [Roxithromycin] | -0.94 |
| CCC(C)(C)c1ccc(CC(C)CN2C[C@@H](C)O[C@@H](C)C2)cc1 (some centres undefined) [Amorolfine HCl] | -4.45 |
| CC(=O)N[C@H]1[C@H]([C@H](O)[C@H](O)CO)OC(C(=O)O)=C[C@@H]1NC(=N)N [Zanamivir] | 1.27 |
| CCOc1cc(N)c([N+](=O)[O-])cc1C(=O)NC1CCN(CC2CC=CCC2)CC1 (centres undefined) [Cinitapride Hydrogen Tartrate] | -0.2 |

| SMILES | z-score of subpopulation abundance |
| --- | --- |
| CCC(=O)c1c(O)cc(O)cc1O [Flopropione] | -0.09 |
| CCCCCNC(=N)N/N=C/c1c[nH]c2ccc(OC)cc12 [Tegaserod Maleate] | 2.04 |
| CC(C)c1c(C(=O)Nc2ccccc2)c(-c2ccccc2)c(-c2ccc(F)cc2)n1CC[C@@H](O)C[C@@H](O)CC(=O)O [Atorvastatin] | 1.5 |
| COc1ccc(C(C)=O)c(O)c1 [Paeonol] | 0.17 |
| Cc1cc(NS(=O)(=O)c2ccc(N)cc2)no1 [Sulfamethoxazole sodium] | -0.95 |
| NC12CC3CC(CC(C3)C1)C2 [Amantadine] | 0.99 |
| COC(=O)C1=C(C)NC(C)=C(C(=O)OC(C)(C)CN(C)CCC(c2ccccc2)c2ccccc2)C1c1cccc([N+](=O)[O-])c1 (centres undefined) [Lercanidipine] | 1.24 |
| NC1CCN(c2nc3c(cc2F)c(=O)c(C(=O)O)cn3-c2ccc(F)cc2F)C1 (centres undefined) [Tosufloxacin p-Toluenesulfonate Hydrate] | -0.11 |
| CC1(C)S[C@@H]2[C@H](NC(=O)[C@H](N)c3ccc(O)cc3)C(=O)N2[C@H]1C(=O)O [Amoxicillin] | -0.63 |
| CCC1=C(C)CN(C(=O)NCCc2ccc(S(=O)(=O)NC(=O)N[C@H]3CC[C@H](C)CC3)cc2)C1=O [Glimepiride] | 0.24 |
| O=C(O)c1ccccc1C(=O)Nc1ccc(S(=O)(=O)Nc2nccs2)cc1 [Phthalylsulfathiazole] | -0.97 |
| Clc1ccc(CCC(Cn2ccnc2)Sc2c(Cl)cccc2Cl)cc1 (centres undefined) [Butoconazole] | 2.88 |
| Cc1ccc(Sc2ccccc2N2CCNCC2)c(C)c1 [Vortioxetine] | -0.09 |
| CN(Cc1cnc2nc(N)nc(N)c2n1)c1ccc(C(=O)N[C@@H](CCC(=O)O)C(=O)O)cc1 [Methotrexate disodium] | -0.58 |
| Clc1ccc(CCC(Cn2ccnc2)Sc2c(Cl)cccc2Cl)cc1 (centres undefined) [Butoconazole nitrate] | -1.91 |
| CC[C@@H]1/C=C(\C)C[C@H](C)C[C@H](OC)[C@H]2O[C@@](O)(C(=O)C(=O)N3CCCC[C@H]3C(=O)O[C@H](/C(C)=C/[C@@H]3CC[C@H](Cl)[C@H](OC)C3)[C@H](C)[C@@H](O)CC1=O)[C@H](C)C[C@@H]2OC [Pimecrolimus] | 3.91 |
| CN(Cc1cnc2nc(N)nc(N)c2n1)c1ccc(C(=O)N[C@@H](CCC(=O)O)C(=O)O)cc1 [Methotrexate] | -0.82 |
| CCC[S+]([O-])c1ccc2[nH]c(NC(=O)OC)nc2c1 (centres undefined) [Albendazole Oxide] | -0.98 |
| COC(=O)C1=C(C)NC(C)=C(C(=O)OC)C1c1ccccc1[N+](=O)[O-] [Nifedipine] | 0.52 |
